Measured values published in PubChem BioAssay (NCATS).
Results filed as inconclusive are left out. Calls of active or inactive are those of the source. Unless noted, calls come from the whole dose curve; as a rule, active = well fitted curve in the direction sought with a large enough effect; inconclusive = small, poorly fitted or top-dose-only effect, or another doubt; inactive = no such curve, though single readings can be large; an effect the other way counts as inactive or inconclusive.

Key:
[1] = target: Rap guanine nucleotide exchange factor 3 (Homo sapiens) (UniProt O95398); test: Confirmatory qHTS for antagonist of cAMP-regulated guanine nucleotide exchange factor 3 (EPAC1) (AID 1645880); conditions: EPAC1 Rap1B-BODIPY-GDP exchange, fluorescence; activity, negative = inhibition: at 115 µM (top of the series);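 note: plate controls were DMSO only for no effect and full effect of the ATA control for full effect; nearly all actives have a fitted effect of over 55% in size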
Rap guanine nucleotide exchange factor 3 (Homo sapiens), sequence (O95398 whole entry, looked up): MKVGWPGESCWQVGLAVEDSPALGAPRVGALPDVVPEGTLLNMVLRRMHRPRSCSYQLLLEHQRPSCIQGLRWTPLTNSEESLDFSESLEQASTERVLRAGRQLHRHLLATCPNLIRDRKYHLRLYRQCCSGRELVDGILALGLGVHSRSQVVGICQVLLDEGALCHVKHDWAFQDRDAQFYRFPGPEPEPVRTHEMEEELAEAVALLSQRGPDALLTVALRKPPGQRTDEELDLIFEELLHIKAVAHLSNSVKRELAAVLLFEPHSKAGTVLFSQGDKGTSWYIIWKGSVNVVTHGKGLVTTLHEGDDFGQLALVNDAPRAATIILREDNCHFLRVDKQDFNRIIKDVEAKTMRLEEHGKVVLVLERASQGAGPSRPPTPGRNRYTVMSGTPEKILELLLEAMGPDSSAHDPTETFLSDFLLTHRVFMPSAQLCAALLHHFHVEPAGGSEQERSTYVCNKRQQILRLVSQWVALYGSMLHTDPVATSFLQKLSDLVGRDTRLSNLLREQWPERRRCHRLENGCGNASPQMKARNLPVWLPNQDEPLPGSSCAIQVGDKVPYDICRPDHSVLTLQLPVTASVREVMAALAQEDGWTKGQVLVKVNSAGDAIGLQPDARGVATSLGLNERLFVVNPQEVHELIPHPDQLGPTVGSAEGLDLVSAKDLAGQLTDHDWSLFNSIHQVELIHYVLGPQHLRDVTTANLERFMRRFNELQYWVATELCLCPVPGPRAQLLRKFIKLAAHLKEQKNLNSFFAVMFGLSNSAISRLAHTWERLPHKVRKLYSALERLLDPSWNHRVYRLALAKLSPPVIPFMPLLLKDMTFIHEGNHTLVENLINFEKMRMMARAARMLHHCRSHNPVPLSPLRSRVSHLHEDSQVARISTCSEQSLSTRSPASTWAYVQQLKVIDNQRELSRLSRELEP
How it was run: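 Released BODIPY-GDP fluoresces less than Rap1-bound BODIPY-GDP; the signal is followed at 480/540 nm at 5-min intervals over 30 min, after 5 min at room temperature. Reactions contain 100 nM EPAC1, 250 nM RAP1B-BODIPY-GDP and 50 uM GDP; results are normalized to ATA and DMSO.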

[2] = target: Rap guanine nucleotide exchange factor 4 (Homo sapiens) (UniProt Q8WZA2); test: Confirmatory qHTS for antagonist of cAMP-regulated guanine nucleotide exchange factor 4 (EPAC2) (AID 1645885); note: % is set by controls: 0 for no effect and ±100 for the full control effect; nearly all actives have a fitted effect of over 25% in size
Rap guanine nucleotide exchange factor 4 (Homo sapiens), sequence (Q8WZA2 whole entry, looked up): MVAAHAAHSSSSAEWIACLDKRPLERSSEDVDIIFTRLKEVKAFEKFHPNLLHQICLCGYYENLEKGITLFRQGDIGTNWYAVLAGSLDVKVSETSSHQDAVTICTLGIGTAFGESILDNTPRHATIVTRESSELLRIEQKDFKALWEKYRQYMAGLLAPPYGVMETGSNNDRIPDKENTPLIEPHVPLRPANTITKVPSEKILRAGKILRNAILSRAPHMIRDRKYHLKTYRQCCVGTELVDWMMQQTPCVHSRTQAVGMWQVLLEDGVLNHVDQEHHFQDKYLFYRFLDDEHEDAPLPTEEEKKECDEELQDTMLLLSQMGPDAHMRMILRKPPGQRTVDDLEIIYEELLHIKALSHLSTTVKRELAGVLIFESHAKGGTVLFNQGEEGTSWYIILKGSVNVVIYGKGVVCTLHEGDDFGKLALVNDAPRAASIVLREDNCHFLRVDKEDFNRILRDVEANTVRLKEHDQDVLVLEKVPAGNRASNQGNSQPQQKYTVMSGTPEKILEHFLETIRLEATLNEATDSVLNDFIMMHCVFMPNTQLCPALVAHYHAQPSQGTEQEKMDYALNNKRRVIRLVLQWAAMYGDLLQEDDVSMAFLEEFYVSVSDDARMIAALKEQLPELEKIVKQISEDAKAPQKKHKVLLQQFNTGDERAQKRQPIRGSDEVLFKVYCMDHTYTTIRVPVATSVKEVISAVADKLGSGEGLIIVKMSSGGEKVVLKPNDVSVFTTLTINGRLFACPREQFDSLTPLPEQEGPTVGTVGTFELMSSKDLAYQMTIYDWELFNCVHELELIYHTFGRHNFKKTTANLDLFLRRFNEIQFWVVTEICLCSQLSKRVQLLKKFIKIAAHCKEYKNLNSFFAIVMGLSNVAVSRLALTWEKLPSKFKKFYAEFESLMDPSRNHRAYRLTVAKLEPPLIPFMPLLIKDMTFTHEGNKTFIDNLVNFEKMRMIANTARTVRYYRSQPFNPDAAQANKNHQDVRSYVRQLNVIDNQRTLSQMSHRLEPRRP

[3] = target: Rap guanine nucleotide exchange factor 3 (Homo sapiens) (UniProt O95398); test: Counterscreen qHTS for antagonist of cAMP-regulated guanine nucleotide exchange factor 3 (EPAC1) (AID 1645888); note: % of control where 0% means no effect
How it was run: (§1)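 Rap1B–BODIPY-GDP (250 nM) with 50 uM GDP; compounds pin-transferred to 9.74 nM–152 uM final (activator) or from 7.32 nM upwards (inhibitor). Fluorescence Ex/Em 480/540 nm read at 5 and 30 min, then after adding cAMP or buffer, at room temperature.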

[4] = target: Rap guanine nucleotide exchange factor 3 (Homo sapiens) (UniProt O95398); test: Counterscreen qHTS for agonist of cAMP-regulated guanine nucleotide exchange factor 3 (EPAC1) (AID 1645889); note: nearly all actives have a fitted effect of over 40% in size; note: potency is the fitted concentration of half-maximal effect; for activation: % of control where 0% means no effect
How it was run: as §1

[5] = AP1 Signaling Pathway (AID 357; active = well fitted curve in either direction with a large enough effect, not every such curve was filed as active; note: % is set by controls: 0 for no effect and ±100 for the full control effect); conditions: ME-180 (cervical carcinoma) AP-1-bla reporter, EGF-induced, beta-lactamase ratio, 5 h; at 7.69 µM (top of the series) unless noted
How it was run: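 In this screen, ME-180 cells in Opti-MEM with 0.5% dialyzed FBS received EC50 EGF and compound titrations for 5 h. AP-1 reporter beta-lactamase was detected via CCF4 ratio, giving AC50 for positive and negative modulators.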

[6] = target: Cytochrome P450 1A2 (Homo sapiens) (UniProt P05177); test: p450-cyp1a2 (AID 410; calls by dose curve; note: potency is the fitted concentration of half-maximal effect)
How it was run: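 Read-out is luminescence from luciferin produced by CYP1A2 demethylation of Luciferin-ME (100uM, at Km). Detection reagent stopped the 60 min NADPH-dependent reaction; signals were normalized to 57 uM furafylline.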

[7] = NFAT Signaling Pathway (AID 444; active = well fitted curve in either direction with a large enough effect, not every such curve was filed as active;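 note: carbachol stimulus at about its EC50 of 1 µM final; % is set by controls: 0 for no effect and ±100 for the full control effect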); conditions: Jurkat NFAT-bla M1, carbachol, beta-lactamase ratio, 5 h; at 7.69 µM (top of the series) unless noted
How it was run: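 Jurkat cells with NFAT-driven β-lactamase reporter and co-expressed M1 receptor, stimulated with carbachol (final 1 uM, ~EC50), compound titration, 5 h at 37 °C. CCF4 loaded 1 h at RT; 460/530 nm ratio gave %activity and AC50.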

[8] = target: Glucocorticoid receptor (Homo sapiens) (UniProt P04150); test: GR-EFC Redistribution (AID 451; calls by dose curve; note: potency is the fitted concentration of half-maximal effect); conditions: CHO-K1 GR-EFC translocation, beta-gal luminescence, 2 h
How it was run: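 CHO-K1 cells expressing nuclear EA and GR-ED fragments of b-gal; compounds titrated up to 46 uM final, 2 h at 37 C. GR nuclear translocation read as complemented b-gal luminescence after 1 h RT detection.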

[9] = target: Mitogen-activated protein kinase 10 (Mus musculus) (UniProt Q61831); test: JNK3 AlphaScreen Assay (AID 530; active = well fitted curve in either direction with a large enough effect, not every such curve was filed as active;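 note: kinase came from lysate of stimulated human HepG2 cells; signal reports phosphorylation of biotinylated GST-cJun 1-79 at Ser73 with 10 µM ATP; % is set by controls: 0 for no effect and ±100 for the full control effect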)
How it was run: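 HepG2 lysate (IL-1b/TNFa pre-activated) + biotin-GST-cJun 1-79 + anti-pSer73 cJun; cpd titration, 15 min RT; ATP 10 uM start; Tris pH 7.6, MgCl2, DTT, vanadate; beads in EDTA buffer; AlphaScreen.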

[10] = target: 3',5'-cyclic-AMP phosphodiesterase 4B (Homo sapiens) (UniProt Q07343); test: qHTS Assay for Inhibitors of PDE-IV (AID 607; active = well fitted activation curve with a large enough effect in the main read-out, with a control signal flat, not every such curve was filed as active; note: % of control where 0% means no effect)
3',5'-cyclic-AMP phosphodiesterase 4B (Homo sapiens), sequence (Q07343 whole entry, looked up): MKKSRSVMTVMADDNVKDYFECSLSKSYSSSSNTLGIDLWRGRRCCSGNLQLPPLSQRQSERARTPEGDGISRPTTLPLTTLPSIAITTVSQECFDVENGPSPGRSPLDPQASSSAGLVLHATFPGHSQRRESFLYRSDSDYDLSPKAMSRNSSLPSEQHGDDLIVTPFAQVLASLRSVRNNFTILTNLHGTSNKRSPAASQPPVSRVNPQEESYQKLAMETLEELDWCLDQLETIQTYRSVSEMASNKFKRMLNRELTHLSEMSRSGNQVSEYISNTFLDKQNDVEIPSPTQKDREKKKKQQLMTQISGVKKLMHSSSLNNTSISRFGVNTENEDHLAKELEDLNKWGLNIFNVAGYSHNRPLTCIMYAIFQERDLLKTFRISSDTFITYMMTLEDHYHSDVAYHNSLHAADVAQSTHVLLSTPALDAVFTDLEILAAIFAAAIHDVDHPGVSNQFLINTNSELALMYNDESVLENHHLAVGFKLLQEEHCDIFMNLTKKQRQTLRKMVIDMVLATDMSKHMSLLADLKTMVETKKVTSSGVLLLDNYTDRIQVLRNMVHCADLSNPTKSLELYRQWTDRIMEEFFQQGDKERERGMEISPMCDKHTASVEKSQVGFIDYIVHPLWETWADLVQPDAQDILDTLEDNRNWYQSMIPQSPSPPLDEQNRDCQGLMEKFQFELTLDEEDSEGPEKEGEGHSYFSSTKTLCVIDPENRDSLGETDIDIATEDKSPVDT
How it was run: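 Live HEK293 cells with a modified cyclic nucleotide-gated (CNG) channel report intracellular cAMP via membrane-potential dye fluorescence (ex 535/em 590 nm). Endogenous PDE-IV was targeted. Compounds were tested at up to 22.9 uM final; RO 20-1724 100 uM served as control.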

[11] = target: Guanine nucleotide-binding protein G(i) subunit alpha-1 (Homo sapiens) (UniProt P63096); test: qHTS Assay for Inhibitors of RGS12 GoLoco Motif Activity (Green Fluorophore) (AID 879); note: potency is the fitted concentration of half-maximal effect
Guanine nucleotide-binding protein G(i) subunit alpha-1 (Homo sapiens), sequence (P63096 whole entry, looked up): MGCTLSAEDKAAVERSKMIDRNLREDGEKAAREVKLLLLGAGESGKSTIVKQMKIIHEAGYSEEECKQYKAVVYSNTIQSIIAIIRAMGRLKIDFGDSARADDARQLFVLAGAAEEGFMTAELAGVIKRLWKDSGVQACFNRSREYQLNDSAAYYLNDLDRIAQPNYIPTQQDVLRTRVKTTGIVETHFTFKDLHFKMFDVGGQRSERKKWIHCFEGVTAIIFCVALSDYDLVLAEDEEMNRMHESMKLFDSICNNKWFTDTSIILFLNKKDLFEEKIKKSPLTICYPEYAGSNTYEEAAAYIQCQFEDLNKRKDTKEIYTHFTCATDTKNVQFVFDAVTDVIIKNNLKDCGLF
How it was run: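 A drop in FITC polarization marked displacement of the FITC-tagged RGS12 GoLoco peptide (10 nM) from Gαi1 (50 nM). Compounds were incubated 10 min at room temperature in Tris pH 7.5 buffer containing 150 mM NaCl, 0.1 mM GDP and 0.05% NP40; unlabeled peptide titration served as control.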

[12] = qHTS Assay for Identification of Small Molecule Antagonists for Thrombopoietin (TPO) Signaling Pathway (AID 918); conditions: TPO-dependent cell signaling reporter, antagonist mode; note: potency is the fitted concentration of half-maximal effect; nearly all actives have a fitted effect of over 60% in size
How it was run: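 Antagonist mode at EC50 TPO (26 pM) in IL-3-free medium; murine Ba/F3 cells with human TPO receptor and GPIIb-promoter luciferase, 24 hrs at 37 C before luminescent detection.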

[13] = target: Pyruvate kinase (Leishmania mexicana) (UniProt Q27686); test: qHTS Validation Assay for Inhibitors of Leishmania Mexicana Pyruvate Kinase (AID 945);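 note: 0% = DMSO only neutral control wells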
Pyruvate kinase (Leishmania mexicana), sequence (Q27686 2-499 E452W): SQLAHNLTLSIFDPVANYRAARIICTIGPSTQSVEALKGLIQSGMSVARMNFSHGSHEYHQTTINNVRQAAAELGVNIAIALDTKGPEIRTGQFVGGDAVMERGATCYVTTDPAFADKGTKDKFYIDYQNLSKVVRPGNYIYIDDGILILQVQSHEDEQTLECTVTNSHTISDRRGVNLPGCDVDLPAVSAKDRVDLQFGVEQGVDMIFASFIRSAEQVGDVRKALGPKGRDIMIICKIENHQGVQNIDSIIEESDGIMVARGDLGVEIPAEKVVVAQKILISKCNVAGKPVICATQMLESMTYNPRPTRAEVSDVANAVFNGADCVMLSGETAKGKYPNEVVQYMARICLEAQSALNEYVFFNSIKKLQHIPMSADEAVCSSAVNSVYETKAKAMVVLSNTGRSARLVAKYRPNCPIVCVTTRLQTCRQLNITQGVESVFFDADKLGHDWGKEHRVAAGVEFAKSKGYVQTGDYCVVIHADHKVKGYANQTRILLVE
How it was run: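 Compounds are tested as eight-point concentration series. Reactions contain 0.2 nM LmPYK E451W, 0.5 mM PEP, 0.1 mM ADP, 7 mM MgCl2 and 50 mM KCl at pH 7.2, run 1 h at room temperature, then read by PKLight luminescence.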

[14] = target: Pyruvate kinase PKM (Homo sapiens) (UniProt P14618); test: qHTS Assay for Activators of Human Muscle Pyruvate Kinase (AID 954; active = well fitted curve in the direction sought with a large enough effect, not every such curve was filed as active;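 note: 0% = uninhibited enzyme and -100% = no enzyme or full thiadiazolimine inhibition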)
Pyruvate kinase PKM (Homo sapiens), sequence (P14618 whole entry, looked up): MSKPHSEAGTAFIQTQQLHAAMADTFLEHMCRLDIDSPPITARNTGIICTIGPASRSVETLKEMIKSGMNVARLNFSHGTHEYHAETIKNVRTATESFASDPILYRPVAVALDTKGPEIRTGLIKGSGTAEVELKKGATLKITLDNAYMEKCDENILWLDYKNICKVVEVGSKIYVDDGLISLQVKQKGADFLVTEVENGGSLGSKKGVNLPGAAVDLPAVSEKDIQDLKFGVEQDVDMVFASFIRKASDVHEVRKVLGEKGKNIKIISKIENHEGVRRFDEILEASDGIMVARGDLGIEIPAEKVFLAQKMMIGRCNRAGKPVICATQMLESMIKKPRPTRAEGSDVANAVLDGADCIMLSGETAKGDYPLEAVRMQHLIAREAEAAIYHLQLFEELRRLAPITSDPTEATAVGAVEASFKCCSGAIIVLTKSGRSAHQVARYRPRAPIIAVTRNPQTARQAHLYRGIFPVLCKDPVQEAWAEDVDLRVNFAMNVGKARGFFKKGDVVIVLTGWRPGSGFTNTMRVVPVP
How it was run: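 Screening used highly purified human pyruvate kinase M2 under submaximal activity, with PEP at its Km and ADP below Km. After an hour at room temperature, ATP was read by luciferase luminescence.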

[15] = target: Alpha-galactosidase A (Homo sapiens) (UniProt P06280); test: Counterscreen for Glucocerebrosidase Inhibitors: qHTS Assay for Human alpha-Galactosidase at pH 4.5 (AID 992); note: 0% is about no effect
Alpha-galactosidase A (Homo sapiens), sequence (P06280 whole entry, looked up): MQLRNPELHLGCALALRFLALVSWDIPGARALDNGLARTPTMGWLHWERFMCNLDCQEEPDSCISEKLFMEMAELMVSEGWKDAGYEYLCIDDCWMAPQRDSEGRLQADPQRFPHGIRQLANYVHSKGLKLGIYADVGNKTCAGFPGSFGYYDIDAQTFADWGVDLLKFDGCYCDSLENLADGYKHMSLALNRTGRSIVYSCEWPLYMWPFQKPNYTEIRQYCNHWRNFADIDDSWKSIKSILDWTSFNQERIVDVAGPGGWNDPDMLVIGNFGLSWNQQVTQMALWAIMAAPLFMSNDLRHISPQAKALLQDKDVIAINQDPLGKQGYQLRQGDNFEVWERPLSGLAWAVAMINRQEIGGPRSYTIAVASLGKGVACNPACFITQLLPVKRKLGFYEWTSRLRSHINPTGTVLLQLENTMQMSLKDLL
How it was run: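 Each compound is preincubated briefly with 2 nM enzyme before substrate addition (80 uM); plates then sit 20 min at ambient temperature, are quenched with 1M NaOH/1M glycine, and read fluorometrically.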

[16] = target: alpha-glucosidase (Oryza sativa, rice) (UniProt Q653V4); test: Counterscreen for Glucocerebrosidase Inhibitors: qHTS Assay for Rice alpha-Glucosidase at pH 5.0 (AID 997);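 note: 0% = full activity with enzyme and -100% = basal without enzyme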
How it was run: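 Endpoint fluorogenic assay at pH 5.0: compounds (0.7 nM to 77 uM) titrated against 4 nM rice enzyme and 400 uM 4-MU-alpha-glucoside for 20 min at room temperature; NaOH/glycine stop, read ex 365/em 440 nm, Hill-fitted AC50.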

[17] = target: Tumor susceptibility gene 101 protein (Homo sapiens) (UniProt Q99816); test: qHTS Assay for Iinhibitors of HIV-1 Budding by Blocking the Interaction of PTAP/TSG101: Hit Validation (AID 651600); note: potency is the fitted concentration of half-maximal effect; nearly all actives have a fitted effect of over 70% in size
Tumor susceptibility gene 101 protein (Homo sapiens), sequence (Q99816 whole entry, looked up, the tested form may be a part): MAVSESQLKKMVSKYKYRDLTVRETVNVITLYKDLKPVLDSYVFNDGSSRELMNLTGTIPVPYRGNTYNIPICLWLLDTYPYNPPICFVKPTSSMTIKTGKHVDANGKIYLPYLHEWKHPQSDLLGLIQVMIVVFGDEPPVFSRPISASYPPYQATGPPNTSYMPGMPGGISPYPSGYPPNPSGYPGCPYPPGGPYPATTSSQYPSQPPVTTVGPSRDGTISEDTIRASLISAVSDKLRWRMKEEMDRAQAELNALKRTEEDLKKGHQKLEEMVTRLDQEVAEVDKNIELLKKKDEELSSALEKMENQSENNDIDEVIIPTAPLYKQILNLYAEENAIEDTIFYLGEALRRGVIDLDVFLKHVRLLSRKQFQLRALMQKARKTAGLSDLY
How it was run: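 FITC-PTAP peptide (50 nM final) binding to Tsg101 binding domain (10 uM final) was measured by polarization after 20 min at r.t. with compounds, in 10 mM HEPES pH 7.5 buffer with 0.15 M NaCl and 0.01% Tween 20.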

COc1cccc(/C(O)=C/c2nc3ccc(C(=O)NCCc4cccc(C)c4)cc3[nH]c2=O)c1
inactive: Potency [1] | Potency [2] | Potency [3] | Potency [4]

COc1ccc(C(=O)Nc2nc(-c3ccc(OC)cc3)c(-c3ccc([N+](=O)[O-])cc3)s2)cc1
inactive: Potency [1] | Potency [2] | Potency [3]
active: Potency [4] 63.1 µM

O=S(=O)(c1ccc(Cl)c2ccccc12)N1CCCC1
inactive: Potency [1] | Potency [2] | Potency [3] | Potency [4]

CCN1CCN(c2ccc(S(=O)(=O)N3CCCCC3)cc2NC(=O)c2cccc(OC(F)F)c2)CC1
inactive: Potency [1] | Potency [2] | Potency [3] | Potency [4]

O=C1CC2(CCN(S(=O)(=O)c3ccccc3F)CC2)Oc2ccccc21
inactive: Potency [1] | Potency [2] | Potency [3]
active: Potency [4] 10 µM

COc1ccc(C2CC(c3cccs3)=NN2c2ccc(C=O)cc2)cc1 (stereo unspecified)
inactive: Potency [1] | Potency [2] | Potency [3]
active: Potency [4] 44.7 µM

CC[n+]1ccc(/C=C/c2c[nH]c3ccccc23)cc1
active: Potency [4] 44.7 µM
inactive: Potency [1] | Potency [2] | Potency [3]

CC(=O)[C@@]1(O)Cc2c(O)c3c(c(O)c2[C@H](O[C@H]2C[C@H](N)[C@H](O)[C@H](C)O2)C1)C(=O)c1ccccc1C3=O
active: activity change, negative = inhibition [5] -110% [at 38 µM] | Potency [6] 20 µM | activity change, negative = inhibition [7] -116% [at 38 µM] | Potency [11] 0.02 µM | Potency [12] 0.0251 µM | Potency [4] 12.6 µM
inactive: Potency [8] > 46 µM | Potency [9] | Potency [10] | outcome [13] | outcome [14] | outcome [15] | outcome [16] | Potency [1] | Potency [2] | activity change, negative = inhibition [3] 128% [at 30.8 µM]

Oc1ccc(N=Cc2sc3ccccc3c2Cl)cc1
inactive: Potency [1] | Potency [2] | Potency [3] | Potency [4]

Nc1ccc2nc3c(=O)n(C4CCCCC4)c(=O)[nH]c3nc2c1
active: Potency [17] 6.51 µM | Potency [4] 22.4 µM
inactive: Potency [1] | Potency [2] | Potency [3]

O=C1/C(=C\c2cc(Cl)c(O)c(Cl)c2)SC(=S)N1Cc1ccccc1
inactive: Potency [1] | Potency [2] | Potency [3]

CN1C(=O)c2cccc3c(N)ccc(c23)C1=O
active: Potency [17] 5.8 µM | Potency [4] 10 µM
inactive: Potency [1] | Potency [2] | Potency [3]
